Where a name gives a salt, the structure may show the parent alone.
Tests used:
Experiment in all cases: phenotypically active (imaging signature differs from DMSO and reproducible) at any of 0.3-9 uM (binary (1 = active, 0 = inactive)); higher = active
Settings in all cases: treatment time: 24 h
A549-ACTB-RAB5A = test system: A549-ACTB-RAB5A
How it was run: (§1)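 The reporter lines, fifteen in total and built by gene editing in A549, HepG2 and WPMY1 cells, used BFP for segmentation alongside GFP and RFP/FusionRed markers. Each was treated at 0.3, 1, 3 or 9 µM for 24 h in four wells and then imaged live, with live-cell features normalised to solvent control wells. Deviation meant ≥3 of 4 wells beyond the 95th percentile of control Euclidean distances; reproducibility meant a median replicate Pearson correlation above the 95th percentile of non-replicates. Only conditions meeting both were scored as phenotypically active.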

A549-CANX-COX4 = test system: A549-CANX-COX4
How it was run: as §1

A549-GM130-SQSTM1 = test system: A549-GM130-SQSTM1
How it was run: as §1

A549-TP53BP1-CLTA = test system: A549-TP53BP1-CLTA
How it was run: as §1

A549-TUBA1B-RELA = test system: A549-TUBA1B-RELA
How it was run: as §1

HepG2-ACTB-RAB5A = test system: HepG2-ACTB-RAB5A
How it was run: as §1

HepG2-CANX-COX4 = test system: HepG2-CANX-COX4
How it was run: as §1

HepG2-GM130-SQSTM1 = test system: HepG2-GM130-SQSTM1
How it was run: as §1

HepG2-TP53BP1-CLTA = test system: HepG2-TP53BP1-CLTA
How it was run: as §1

HepG2-TUBA1B-RELA = test system: HepG2-TUBA1B-RELA
How it was run: as §1

WPMY1-ACTB-RAB5A = test system: WPMY1-ACTB-RAB5A
How it was run: as §1

WPMY1-CANX-COX4 = test system: WPMY1-CANX-COX4
How it was run: as §1

WPMY1-GM130-SQSTM1 = test system: WPMY1-GM130-SQSTM1
How it was run: as §1

WPMY1-TP53BP1-CLTA = test system: WPMY1-TP53BP1-CLTA
How it was run: as §1

WPMY1-TUBA1B-RELA = test system: WPMY1-TUBA1B-RELA
How it was run: as §1

Measured: phenotypically active

CCCCCC1CC1CC1CC1CCCCCCCC(=O)O (stereo not given)
inactive: A549-ACTB-RAB5A 0 | A549-CANX-COX4 0 | A549-GM130-SQSTM1 0 | A549-TP53BP1-CLTA 0 | A549-TUBA1B-RELA 0 | HepG2-ACTB-RAB5A 0 | HepG2-CANX-COX4 0 | HepG2-GM130-SQSTM1 0 | HepG2-TP53BP1-CLTA 0 | HepG2-TUBA1B-RELA 0 | WPMY1-ACTB-RAB5A 0 | WPMY1-CANX-COX4 0 | WPMY1-GM130-SQSTM1 0 | WPMY1-TP53BP1-CLTA 0 | WPMY1-TUBA1B-RELA 0

CCCCN1C[C@H](O)[C@@H](O)[C@H](O)[C@H]1CO [Miglustat hydrochloride]
inactive: A549-ACTB-RAB5A 0 | A549-CANX-COX4 0 | A549-GM130-SQSTM1 0 | A549-TP53BP1-CLTA 0 | A549-TUBA1B-RELA 0 | HepG2-ACTB-RAB5A 0 | HepG2-CANX-COX4 0 | HepG2-GM130-SQSTM1 0 | HepG2-TP53BP1-CLTA 0 | HepG2-TUBA1B-RELA 0 | WPMY1-ACTB-RAB5A 0 | WPMY1-CANX-COX4 0 | WPMY1-GM130-SQSTM1 0 | WPMY1-TP53BP1-CLTA 0 | WPMY1-TUBA1B-RELA 0

O=C(Nc1cc(C(F)(F)F)cc(C(F)(F)F)c1)c1cnc(Cl)nc1C(F)(F)F
inactive: A549-ACTB-RAB5A 0 | A549-CANX-COX4 0 | A549-GM130-SQSTM1 0 | A549-TP53BP1-CLTA 0 | A549-TUBA1B-RELA 0 | HepG2-ACTB-RAB5A 0 | HepG2-CANX-COX4 0 | HepG2-GM130-SQSTM1 0 | HepG2-TP53BP1-CLTA 0 | HepG2-TUBA1B-RELA 0 | WPMY1-ACTB-RAB5A 0 | WPMY1-CANX-COX4 0 | WPMY1-GM130-SQSTM1 0 | WPMY1-TP53BP1-CLTA 0 | WPMY1-TUBA1B-RELA 0

CCN(CC)CCNC(=O)c1cc(Cl)c(N)cc1OC [metoclopramide]
inactive: A549-ACTB-RAB5A 0 | A549-CANX-COX4 0 | A549-GM130-SQSTM1 0 | A549-TP53BP1-CLTA 0 | A549-TUBA1B-RELA 0 | HepG2-ACTB-RAB5A 0 | HepG2-CANX-COX4 0 | HepG2-GM130-SQSTM1 0 | HepG2-TP53BP1-CLTA 0 | HepG2-TUBA1B-RELA 0 | WPMY1-ACTB-RAB5A 0 | WPMY1-CANX-COX4 0 | WPMY1-GM130-SQSTM1 0 | WPMY1-TP53BP1-CLTA 0 | WPMY1-TUBA1B-RELA 0

O=c1oc2c(O)c(O)cc3c(=O)oc4c(O)c(O)cc1c4c23 [Ellagic acid]
inactive: A549-ACTB-RAB5A 0 | A549-CANX-COX4 0 | A549-GM130-SQSTM1 0 | A549-TP53BP1-CLTA 0 | A549-TUBA1B-RELA 0 | HepG2-ACTB-RAB5A 0 | HepG2-CANX-COX4 0 | HepG2-GM130-SQSTM1 0 | HepG2-TP53BP1-CLTA 0 | HepG2-TUBA1B-RELA 0 | WPMY1-ACTB-RAB5A 0 | WPMY1-CANX-COX4 0 | WPMY1-GM130-SQSTM1 0 | WPMY1-TP53BP1-CLTA 0 | WPMY1-TUBA1B-RELA 0

COc1ccc(CCN(C)CCCN2CCc3cc(OC)c(OC)cc3CC2=O)cc1OC [zatebradine]
inactive: A549-ACTB-RAB5A 0 | A549-CANX-COX4 0 | A549-GM130-SQSTM1 0 | A549-TP53BP1-CLTA 0 | A549-TUBA1B-RELA 0 | HepG2-ACTB-RAB5A 0 | HepG2-CANX-COX4 0 | HepG2-GM130-SQSTM1 0 | HepG2-TP53BP1-CLTA 0 | HepG2-TUBA1B-RELA 0 | WPMY1-ACTB-RAB5A 0 | WPMY1-CANX-COX4 0 | WPMY1-GM130-SQSTM1 0 | WPMY1-TP53BP1-CLTA 0 | WPMY1-TUBA1B-RELA 0

CCCCCCCCCCCCCCCCCCc1ccc(C(=O)/C=C/C(=O)O)cc1
inactive: A549-ACTB-RAB5A 0 | A549-CANX-COX4 0 | A549-GM130-SQSTM1 0 | A549-TP53BP1-CLTA 0 | A549-TUBA1B-RELA 0 | HepG2-ACTB-RAB5A 0 | HepG2-CANX-COX4 0 | HepG2-GM130-SQSTM1 0 | HepG2-TP53BP1-CLTA 0 | HepG2-TUBA1B-RELA 0 | WPMY1-ACTB-RAB5A 0 | WPMY1-CANX-COX4 0 | WPMY1-GM130-SQSTM1 0 | WPMY1-TP53BP1-CLTA 0 | WPMY1-TUBA1B-RELA 0

CC(C)(C)NS(=O)(=O)c1cncc(-c2cc(F)c3nc(N)nn3c2)c1
inactive: A549-ACTB-RAB5A 0 | A549-CANX-COX4 0 | A549-GM130-SQSTM1 0 | A549-TP53BP1-CLTA 0 | A549-TUBA1B-RELA 0 | HepG2-ACTB-RAB5A 0 | HepG2-CANX-COX4 0 | HepG2-GM130-SQSTM1 0 | HepG2-TP53BP1-CLTA 0 | HepG2-TUBA1B-RELA 0 | WPMY1-ACTB-RAB5A 0 | WPMY1-CANX-COX4 0 | WPMY1-GM130-SQSTM1 0 | WPMY1-TP53BP1-CLTA 0 | WPMY1-TUBA1B-RELA 0

COc1c(O[C@@H]2O[C@H](CO)[C@@H](O)[C@H](O)[C@H]2O)cc2c(c1OC)-c1ccc(SC)c(=O)cc1[C@@H](NC(C)=O)CC2 [Thiocolchicoside]
inactive: A549-ACTB-RAB5A 0 | A549-CANX-COX4 0 | A549-GM130-SQSTM1 0 | A549-TP53BP1-CLTA 0 | A549-TUBA1B-RELA 0 | HepG2-ACTB-RAB5A 0 | HepG2-CANX-COX4 0 | HepG2-GM130-SQSTM1 0 | HepG2-TP53BP1-CLTA 0 | HepG2-TUBA1B-RELA 0 | WPMY1-ACTB-RAB5A 0 | WPMY1-CANX-COX4 0 | WPMY1-GM130-SQSTM1 0 | WPMY1-TP53BP1-CLTA 0 | WPMY1-TUBA1B-RELA 0

C#C[C@]1(OC(C)=O)CC[C@H]2[C@@H]3CCC4=CC(=NO)CC[C@@H]4[C@H]3CC[C@@]21CC [norgestimate]
inactive: A549-ACTB-RAB5A 0 | A549-CANX-COX4 0 | A549-GM130-SQSTM1 0 | A549-TP53BP1-CLTA 0 | A549-TUBA1B-RELA 0 | HepG2-ACTB-RAB5A 0 | HepG2-CANX-COX4 0 | HepG2-GM130-SQSTM1 0 | HepG2-TP53BP1-CLTA 0 | HepG2-TUBA1B-RELA 0 | WPMY1-ACTB-RAB5A 0 | WPMY1-CANX-COX4 0 | WPMY1-GM130-SQSTM1 0 | WPMY1-TP53BP1-CLTA 0 | WPMY1-TUBA1B-RELA 0

NC1=NCC2c3ccccc3Cc3ccccc3N12 (stereo not given) [epinastine]
inactive: A549-ACTB-RAB5A 0 | A549-CANX-COX4 0 | A549-GM130-SQSTM1 0 | A549-TP53BP1-CLTA 0 | A549-TUBA1B-RELA 0 | HepG2-ACTB-RAB5A 0 | HepG2-CANX-COX4 0 | HepG2-GM130-SQSTM1 0 | HepG2-TP53BP1-CLTA 0 | HepG2-TUBA1B-RELA 0 | WPMY1-ACTB-RAB5A 0 | WPMY1-CANX-COX4 0 | WPMY1-GM130-SQSTM1 0 | WPMY1-TP53BP1-CLTA 0 | WPMY1-TUBA1B-RELA 0
